Test systems include HCI01; HCI03; HCI09; HCI11; HCI16; UCD52; WHIM2; WHIM30; HCI13.
What all share (assay): cell viability (% of vehicle); higher = less cytotoxic
Common to all, as to conditions: 10 µM; 72 h

Where a name gives a salt, the structure may show the parent alone. ± gives the standard deviation of the averaged measurements.
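Note: PDX cells carrying CMV promoter-driven luciferase, viability read as total photon flux per second by IVIS imaging following D-luciferin, vehicle control 0.1% DMSO.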

As for `Cl.O=C1NCC2(CCN(CCc3ccccc3)CC2)O1` [Fenspiride HCl], the cell viability with HCI01 is 118 ± 42; with HCI03, 126; with HCI09 it was 101 ± 14; in the assay with HCI11, 98.4; in the assay on HCI16 (cells of a triple-negative basal-like breast cancer xenograft) it was 104; with UCD52, 99.1 ± 6.4. In addition, the cell viability with WHIM2 was found to be 98.1 ± 4.1; with WHIM30, 93.8 ± 14.
For the compound `CCc1c2c(nc3ccc(OC(=O)N4CCC(N5CCCCC5)CC4)cc13)-c1cc3c(c(=O)n1C2)COC(=O)[C@]3(O)CC` [Irinotecan HCl Trihydrate], the cell viability with HCI01 came to 70.8 ± 22; in the assay on HCI03 (cells of an ER-positive luminal breast cancer xenograft), 165; in the assay on HCI09 (cells of a triple-negative luminal androgen receptor type breast cancer xenograft), 120 ± 25; with HCI13, 114 ± 15; in the assay on HCI16, 105; in the assay on UCD52 (cells of a triple-negative basal-like breast cancer xenograft), 104 ± 17. Besides, the cell viability in the assay on WHIM2 (cells of a triple-negative basal-like breast cancer xenograft) stood at 68 ± 3.8; in the assay with WHIM30, 107 ± 19.
Turning to `CC(=O)OCC(=O)[C@@]12N=C(C)O[C@@H]1C[C@H]1[C@@H]3CCC4=CC(=O)C=C[C@]4(C)[C@H]3[C@@H](O)C[C@@]12C` [Deflazacort], the cell viability with HCI01 is 107 ± 38; in the assay on HCI03, 141; in the assay on HCI09, 137 ± 32; in the assay on HCI11 (cells of an ER-positive luminal breast cancer xenograft) it was 133; in the assay with WHIM2, 119 ± 14; with WHIM30, 145 ± 3.2.
For the compound `COCCCOc1ccnc(C[S+]([O-])c2nc3ccccc3[nH]2)c1C` (stereo unspecified) [Rabeprazole sodium], the cell viability came out at 167 ± 75 in the assay with HCI01; 197 in the assay on HCI03; 82.4 ± 28 in the assay with HCI09; 115 in the assay on HCI11; 178 ± 5.8 in the assay on UCD52; 135 ± 15 in the assay with WHIM2.
For `O=C([O-])CC(O)CC(O)C=Cc1c(C2CC2)nc2ccccc2c1-c1ccc(F)cc1.O=C([O-])CC(O)CC(O)C=Cc1c(C2CC2)nc2ccccc2c1-c1ccc(F)cc1.[Ca+2]` (stereo unspecified) [Pitavastatin Calcium], the cell viability in the assay on HCI01 (cells of a triple-negative basal-like breast cancer xenograft) amounted to 83.9 ± 10; in the assay on HCI03, 78.4; in the assay with HCI09, 53.9 ± 27; in the assay on HCI13 (cells of an ER-positive luminal breast cancer xenograft) it was 148 ± 27; with HCI16 it was 113; in the assay with UCD52, 50.2 ± 1.3. The cell viability in the assay with WHIM2 was determined as 67.8 ± 23; in the assay with WHIM30 it was 93.3 ± 4.9.
For the compound `CCC(=O)OCC(=O)C1(OC(=O)CC)C(C)CC2C3CCC4=CC(=O)C=CC4(C)C3(F)C(O)CC21C` (stereo unspecified) [Betamethasone Dipropionate], the cell viability with HCI01 was determined as 126 ± 23; in the assay on HCI03 it was 138; with HCI09 it was 150 ± 25; with HCI11, 136; in the assay with UCD52, 147 ± 14; in the assay with WHIM2 it was 92.3 ± 26.
For the compound `CCOC(=O)OC1(C(=O)OCCl)CCC2C3CCC4=CC(=O)C=CC4(C)C3C(O)CC21C` (stereo unspecified) [Loteprednol etabonate], the cell viability in the assay with HCI01 turned out to be 90.8 ± 59; in the assay with HCI03, 196; in the assay with HCI09, 150 ± 70; in the assay on HCI11, 123; in the assay with UCD52, 158 ± 33; in the assay with WHIM2, 105 ± 11. Besides, the cell viability in the assay with WHIM30 is 198 ± 12.
Take `CC1CC2C3CCC4=CC(=O)C=CC4(C)C3(F)C(O)CC2(C)C1(O)C(=O)CO` (stereo unspecified) [Betamethasone]: the cell viability in the assay with HCI01 is 130 ± 41; in the assay with HCI03 it was 177; in the assay with HCI09, 145 ± 32; with HCI11 it was 175; in the assay with UCD52 it was 183 ± 2.4; in the assay with WHIM2, 130 ± 27. Besides, the cell viability in the assay with WHIM30 is 184 ± 37.
As to `O=C(Nc1cccc2c(=O)cc(-c3nn[nH]n3)oc12)c1ccc(OCCCCc2ccccc2)cc1` [Pranlukast], the cell viability was 96.3 ± 9.7 with HCI01; 97.5 with HCI03; 64 ± 5.3 in the assay on HCI09; 101 in the assay with HCI11; 147 in the assay with HCI16; 102 ± 2.1 with UCD52. Further, the cell viability worked out at 65.3 ± 11 in the assay with WHIM2 and 152 ± 11 in the assay with WHIM30.
As for `NCCc1cnc[nH]1.O=P(O)(O)O.O=P(O)(O)O` [Histamine Phosphate], the cell viability in the assay with HCI01 amounted to 117 ± 18; with HCI03 it was 117; in the assay with HCI09 it was 95.2 ± 15; in the assay on HCI11 it was 98.4; in the assay on HCI16 it was 131; with UCD52, 99.9 ± 17. For the same compound, the cell viability came out at 98.8 ± 4.3 in the assay with WHIM2 and 149 ± 14 in the assay on WHIM30 (cells of a triple-negative basal-like breast cancer xenograft).
With `CC(=O)OCC(=O)[C@@]12OC(C)(C)O[C@@H]1C[C@H]1[C@@H]3C[C@H](F)C4=CC(=O)C=C[C@]4(C)[C@@]3(F)[C@@H](O)C[C@@]12C` [Fluocinonide], the cell viability was found to be 75.9 ± 53 with HCI01; 179 in the assay on HCI03; 127 ± 39 in the assay on HCI09; 129 with HCI11; 156 ± 2.6 in the assay with UCD52; 94.6 ± 31 with WHIM2. The compound further had a cell viability in the assay with WHIM30 of 175.6 ± 0.94.
Regarding `CCCC(=O)OC1(C(=O)COC(C)=O)CCC2C3CC(F)C4=CC(=O)C=CC4(C)C3(F)C(O)CC21C` (stereo unspecified) [Difluprednate], the cell viability was 110 ± 13 in the assay with HCI01; 137 with HCI03; 134 ± 37 in the assay on HCI09; 116 in the assay on HCI11; 177 ± 21 with UCD52; 128 ± 7.3 in the assay with WHIM2. The compound further returned a cell viability in the assay on WHIM30 of 175 ± 11.
For the compound `CCN(CC)CC#CCOC(=O)C(O)(c1ccccc1)C1CCCCC1.Cl` (stereo unspecified) [Oxybutynin chloride], the cell viability worked out at 175 ± 51 in the assay on HCI01; 170 in the assay with HCI03; 139 ± 59 in the assay with HCI09; 140 in the assay on HCI11; 178 in the assay with HCI16; 109 ± 10 with UCD52. Besides, the results for the cell viability with WHIM2 and in the assay with WHIM30 were 166 ± 20 and 85.9 ± 14, respectively.
For the compound `CCCC(NC(=O)C1C2CCCC2CN1C(=O)C(NC(=O)C(NC(=O)c1cnccn1)C1CCCCC1)C(C)(C)C)C(=O)C(=O)NC1CC1` (stereo unspecified) [Telaprevir (VX-950)], the cell viability in the assay on HCI01 was 154 ± 43; with HCI03, 102; in the assay with HCI09 it was 80.2 ± 12; in the assay with HCI13, 96.4 ± 12; in the assay on HCI16, 144; in the assay with UCD52, 123 ± 6.4. Besides, the cell viability came to 96.2 ± 12 in the assay on WHIM2 and 165 ± 15 in the assay with WHIM30.
For `Oc1ccc(OCc2ccccc2)cc1` [Monobenzone], the cell viability is 187 ± 11 in the assay with HCI01; 180 in the assay on HCI03; 157 in the assay with HCI11; 181 ± 4.9 with HCI13; 153 in the assay with HCI16; 167 ± 14 in the assay on UCD52. The compound further showed a cell viability in the assay on WHIM2 of 145 ± 23.
As for `CC1(C)O[C@@H]2C[C@H]3[C@@H]4C[C@H](F)C5=CC(=O)C=C[C@]5(C)[C@@]4(F)[C@@H](O)C[C@]3(C)[C@]2(C(=O)CO)O1` [Fluocinolone Acetonide], the cell viability was 84 ± 59 with HCI01; 154 with HCI03; 132 ± 27 with HCI09; 120 in the assay on HCI11; 131 ± 17 in the assay with UCD52; 109 ± 34 in the assay with WHIM2.
With `CC12C=CC(=O)C=C1CCC1C2C(O)CC2(C)C1CCC2(O)C(=O)CO` (stereo unspecified) [Prednisolone], the cell viability with HCI01 amounted to 135 ± 39; with HCI03 it was 175; with HCI09, 166 ± 82; in the assay with HCI11, 132; in the assay on UCD52, 173 ± 4.8; in the assay on WHIM2, 114 ± 2.7.
With `CC1CC2C3CC(F)C4=CC(=O)C=CC4(C)C3(F)C(O)CC2(C)C1(O)C(=O)CO` (stereo unspecified) [Flumethasone], the cell viability came out at 144 ± 49 in the assay on HCI01; 180 with HCI03; 140 ± 56 in the assay with HCI09; 145 with HCI11; 166 ± 22 with UCD52; 93.2 ± 12 in the assay on WHIM2. Besides, in the assay on WHIM30, the cell viability worked out at 163 ± 5.2.
Turning to `CCC(=O)OC1(C(=O)CCl)C(C)CC2C3CC(F)C4=CC(=O)C=CC4(C)C3(F)C(O)CC21C` (stereo unspecified) [Halobetasol Propionate], the cell viability in the assay with HCI01 was 159 ± 6.9; with HCI03, 152; with HCI09, 133 ± 96; in the assay with HCI11, 133; with UCD52, 191 ± 18; with WHIM2, 113 ± 9.6.
For the compound `O=C(O)CC(O)CC(O)C=Cc1c(C2CC2)nc2ccccc2c1-c1ccc(F)cc1` (stereo unspecified) [Pitavastatin], the cell viability with HCI01 turned out to be 119 ± 18; in the assay on HCI03, 125; in the assay on HCI09 it was 102 ± 19; in the assay on HCI16 it was 171; in the assay on UCD52, 74.9 ± 9.2; in the assay with WHIM2, 93.6 ± 47. Further, the cell viability with WHIM30 worked out at 92.2 ± 11.
